Here are results for ten compounds from article PMC5540273 (PLoS ONE, 2017).

Conditions in all cases: concentration: 1 μM, replicates: in singlicate; n = 1
Experiment [1] deals with MAP3K4.
The test system of experiment [2] is MAP4K2.
The test system of experiment [3] is MAP4K3.
The subject of experiment [4] is MAP4K4.
In experiment [5] the test system is MAP4K5.
Experiment [6] concerns MAPKAPK2.
For experiment [7], the system named is MAPKAPK5.
Experiment [8] concerns MARK1.
In experiment [9] the test system is MARK2.
Experiment [10] relates to MARK3.
Experiment [11] has as its system MARK4.
Experiment [12] deals with MAST1.
For experiment [13], the system named is T1, MEK1.
T1 construct: gene MAP2K1

The test system of experiment [14] is T2, MEK2.
T2 construct: gene MAP2K2

Experiment [15] has as its system T3, MEK3.
T3 construct: gene MAP2K3

Experiment [16] relates to T4, MEK4.
T4 construct: gene MAP2K4

Experiment [17] has as its system T5, MEK5.
T5 construct: gene MAP2K5

In experiment [18] the test system is T6, MEK6.
T6 construct: gene MAP2K6

The subject of experiment [19] is MELK.
For experiment [20], the system named is MERTK.
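Further: KINOMEscan kinase panel screen.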

As to `COC(=O)c1c(-c2ccccc2)c2cc(Br)ccc2c(=O)n1Cc1ccc(NC(=O)CCC(=O)O)cc1`, the “%Inh” value is recorded as 38% in experiment [1]; 0% in experiment [2]; 0% in experiment [3]; 0% in experiment [4]; 0% in experiment [5]; 16% in experiment [6]. The “%Inh” value is 4% in experiment [7]; 7% in experiment [8]; 6% in experiment [9]; 0% in experiment [10]; 4% in [11]; 29% in experiment [12]. Moreover, the “%Inh” value came out at 0% in experiment [13]; 3% in [14]; 11% in [15]; 10% in [16]; 10% in experiment [17]; 21% in experiment [18]. In addition, the “%Inh” value in experiment [19] was 7%; in [20], 3%.

For the compound `Nc1n[nH]c2nnc(-c3ccccc3)c(-c3ccccc3)c12` [GW554060], the “%Inh” value is recorded as 0% in experiment [1]; 0% in experiment [2]; 0% in [3]; 0% in experiment [4]; 0% in experiment [5]; 22% in experiment [6]. Also, the “%Inh” value in experiment [7] worked out at 0%; in experiment [8], 0%; in experiment [9] it was 0%; in [10], 0%; in [11], 0%; in [12], 9%. For the same compound, the “%Inh” value in experiment [13] was found to be 0%; in experiment [14], 0%; in experiment [15], 5%; in [16] it was 14%; in experiment [17] it was 30%; in experiment [18] it was 0%. Besides, the “%Inh” value in [19] is reported as 18%; in [20], 0%.

Regarding `Nc1n[nH]c2ncc(-c3ccccc3)cc12` [SB-517081], the “%Inh” value in experiment [1] is on record as 3%; in experiment [2] it was 0%; in [3] it was 0%; in experiment [4], 0%; in experiment [5] it was 0%; in experiment [6] it was 19%. The “%Inh” value in experiment [7], in experiment [8], in experiment [9], in [10], in [11] and in [12] was 0% in each case. Also, the “%Inh” value was found to be 0% in experiment [13]; 1% in experiment [14]; 0% in experiment [15]; 0% in [16]; 85% in [17]; 4% in experiment [18]. The “%Inh” value in experiment [19] and in experiment [20] was 0% throughout.

Consider `CCC(=O)c1c(-c2ccccc2)c2cc(Cl)ccc2c(=O)n1Cc1cc(S(C)(=O)=O)n(CCC(C)(C)O)n1`, for which the “%Inh” value came out at 14% in experiment [1]; 0% in experiment [2]; 0% in experiment [3]; 0% in experiment [4]; 18% in experiment [5]; 23% in experiment [6]. The “%Inh” value amounted to 20% in [7]; 0% in experiment [8]; 15% in experiment [9]; 18% in [10]; 0% in [11]; 0% in experiment [12]. In addition, the “%Inh” value in [13] is listed as 11%; in experiment [14], 19%; in [15], 23%; in experiment [16], 40%; in [17], 0%; in experiment [18] it was 8%. Also, the figures for the “%Inh” value in [19] and in [20] were 16% and 13%, respectively.

Regarding `Cc1ccc(-c2ccc3c(ccc4sc5c(c43)NC[C@@H](C)N=C5N(C)C)n2)cn1`, the “%Inh” value in experiment [1], in experiment [2], in experiment [3], in [4], in experiment [5] and in [6] was 0% each time. In addition, the “%Inh” value in experiment [7] came to 0%; in experiment [8], 0%; in experiment [9], 5%; in [10] it was 0%; in experiment [11], 0%; in experiment [12], 0%. In addition, the “%Inh” value in [13] was 0%; in experiment [14], 0%; in experiment [15], 0%; in [16] it was 0%; in experiment [17], 0%; in experiment [18] it was 2%. Moreover, the “%Inh” value in experiment [19] and in [20] was 0% each time.

Regarding `COc1cc(OC)cc(-c2cc3cnc(N)nc3nc2NC(=O)NC(C)(C)C)c1`, the “%Inh” value in experiment [1] is listed as 32%; in [2], 0%; in experiment [3], 0%; in [4] it was 0%; in [5], 0%; in experiment [6] it was 0%. The “%Inh” value in experiment [7] is listed as 0%; in experiment [8] it was 0%; in experiment [9] it was 8%; in experiment [10], 0%; in experiment [11] it was 0%; in experiment [12], 0%. Also, the “%Inh” value in experiment [13], in experiment [14], in experiment [15], in experiment [16], in experiment [17] and in experiment [18] was 0% throughout. The “%Inh” value in experiment [19] and in experiment [20] was 0% throughout.

As to `Nc1ncnc2c1ncn2-c1cccc2ccccc12` [SKF-97184], the “%Inh” value in experiment [1] is on record as 2%; in experiment [2], 0%; in [3], 0%; in [4], 0%; in experiment [5] it was 0%; in [6] it was 0%. For the same compound, the “%Inh” value in experiment [7] amounted to 0%; in experiment [8] it was 23%; in [9] it was 0%; in experiment [10], 52%; in [11], 29%; in experiment [12] it was 53%. The “%Inh” value in experiment [13] is listed as 5%; in [14] it was 24%; in experiment [15], 38%; in [16], 8%; in experiment [17], 26%; in experiment [18], 22%. Moreover, the “%Inh” value in experiment [19] and in experiment [20] was 0% throughout.

Take `COc1cc(Nc2nccc(N3CCC(NC(=O)C4COc5ccccc5O4)C3)n2)cc(OC)c1OC` (centres unmarked) [GSK1379761]: the “%Inh” value in experiment [1] is 22%; in [2] it was 0%; in experiment [3], 2%; in experiment [4], 6%; in [5] it was 0%; in [6] it was 0%. Also, the “%Inh” value in experiment [7], in experiment [8], in [9], in [10], in experiment [11] and in [12] was 0% each time. Moreover, the “%Inh” value came to 25% in [13]; 0% in experiment [14]; 0% in experiment [15]; 0% in experiment [16]; 97.2% in [17]; 0% in [18]. Besides, the results for the “%Inh” value in experiment [19] and in experiment [20] were 11% and 36%, respectively.

In the case of `CCC(=O)c1c(-c2ccccc2)c2cc(Cl)ccc2c(=O)n1Cc1cc(C(=O)NC2CC2)n(C)n1`, the “%Inh” value was 23% in [1]; 0% in [2]; 30% in [3]; 0% in experiment [4]; 0% in [5]; 8% in [6]. The “%Inh” value in experiment [7] is listed as 0%; in experiment [8] it was 13%; in [9], 0%; in [10] it was 0%; in experiment [11], 13%; in experiment [12], 47%. Further, the “%Inh” value in experiment [13] was found to be 6%; in [14] it was 3%; in experiment [15], 2%; in [16], 8%; in experiment [17], 11%; in experiment [18], 22%. Also, the “%Inh” value in experiment [19] was 0%; in experiment [20], 5%.

As to `COc1cc2ncn(-c3cc(OCCCc4ccccc4)c(C(N)=O)s3)c2cc1OC` [GSK205189], the “%Inh” value in experiment [1] amounted to 16%; in [2] it was 0%; in experiment [3], 0%; in [4] it was 14%; in [5], 39%; in experiment [6], 7%. In addition, the “%Inh” value in experiment [7], in [8], in experiment [9], in experiment [10], in experiment [11] and in experiment [12] was 0% throughout. The “%Inh” value in experiment [13] worked out at 0%; in experiment [14], 0%; in [15], 0%; in experiment [16], 0%; in experiment [17], 96.8%; in experiment [18] it was 0%. Further, the “%Inh” value in experiment [19] and in experiment [20] was 0% throughout.
